Measured values as given in the supplement of paper PMC10849652.
Targets with a hit are over-represented here; the source holds about 8,800 in all. About 0.5% of all pairs of compound and target were hits.

Columns and labels:
Assay in all cases: log2 fold change, soluble protein after heating vs DMSO (PISA); higher = thermal stabilisation; K562 lysate, 10 uM; active = over 0.2 and 3.5 SD of the protein, either way, in both replicates (recomputed)
erlotinib = compound: C#Cc1cccc(Nc2ncnc3cc(OCCOC)c(OCCOC)cc23)c1 [erlotinib]
Outline: (§1)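 Following dounce homogenisation of K562 pellets in PBS pH 7.4 with 1 mM MgCl2, crude extract at 1 mg/mL protein was incubated for 30 min with 10 μM compound. Aliquots were then heated for 3 min over 48°C-58°C and pooled, NP-40 was added to 0.5% at 4°C, and soluble protein was recovered as the supernatant at 21,000xg for 90 min. Channel-sum-equalised TMTpro 16plex LC-MS/MS quantified this protein. Each value, from duplicates, is a log-two fold change in thermal stability relative to solvent controls.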

[1] = compound: C/C(=N\NC(=O)C1=CC(=CC=C1)S(=O)(=O)N2CCOCC2)/C3=C(C=CC(=C3)Cl)O
Outline: as §1

[2] = compound: C1=CC(=CC=C1C2=NC3=C(N2)C=C(C=C3)C(=O)N)OC4=CC=C(C=C4)Cl
Outline: as §1

[3] = compound: C1=CC2=C(C=CC(=C2)/C=C\3/C(=O)NC(=NCC4=CC=CS4)S3)N=C1
Outline: as §1

[4] = compound: C1=CC2=NC=CN=C2C=C1/C=C/3\C(=O)NC(=O)S3
Outline: as §1

[5] = compound: C1=CC=C(C=C1)C2=NC(=C(N2)C3=CC=NC=C3)C4=CC(=C(C=C4)Cl)O
Outline: as §1

[6] = compound: C1=CC=C2C(=C1)C3=NNC4=CC=CC(=C43)C2=O
Outline: as §1

[7] = compound: C1CCN(C1)C(=O)NC2=CC=CC(=C2)NC3=NC=C(C(=N3)NCCC4=CN=CN4)Br
Outline: as §1

[8] = compound: C1CN(CCC1(CC2=CC=C(C=C2)Cl)N)C3=NC=NC4=C3C=CN4
Outline: as §1

IRAK-1-4 Inhibitor I = compound: C1COCCN1CCN2C3=CC=CC=C3N=C2NC(=O)C4=CC(=CC=C4)[N+](=O)[O-] [IRAK-1-4 Inhibitor I]
Outline: as §1

ibrutinib = compound: C=CC(=O)N1CCC[C@@H](n2nc(-c3ccc(Oc4ccccc4)cc3)c3c(N)ncnc32)C1 [ibrutinib]
Outline: as §1

[9] = compound: CC(=O)c1cnc2ccc(-c3cc(Cl)c(O)c(Cl)c3)nc2c1N[C@H]1CC[C@H](CN(C)C)CC1
Outline: as §1

ralimetinib = compound: CC(C)(C)Cn1c(N)nc2ccc(-c3[nH]c(C(C)(C)C)nc3-c3ccc(F)cc3)nc21 [ralimetinib]
Outline: as §1

[10] = compound: CC(C)(O)CC(=O)NCCn1ccc2ncnc(Nc3ccc(Oc4cccc(C(F)(F)F)c4)c(Cl)c3)c21
Outline: as §1

[11] = compound: CC(C)C1=C2N=C(C=C(N2N=C1)NCC3=CC=CC=C3)NCCCCCCN
Outline: as §1

[12] = compound: CC1=C(C(CC(=O)N1)C2=CC=C(C=C2)C(F)(F)F)C(=O)NC3=C(C=C4C(=C3)C=NN4)F
Outline: as §1

[13] = compound: CC1=C(C2=C(C=C1)C(=O)C3=CC=CC=C3N2CCCN)C
Outline: as §1

[14] = compound: CC1=C(C=C(C=C1)NC(=O)C2=CC(=CC=C2)C(C)(C)C#N)NC3=CC4=C(C=C3)N=CN(C4=O)C
Outline: as §1

[15] = compound: CC1=C(C=C(C=C1)NC(=O)C2=CC(=CC=C2)N(C)C)NC(=O)C3=CC=C(C=C3)O
Outline: as §1

[16] = compound: CC1=CC=C(C=C1)SC2=C3C=C(SC3=CN=C2)C(=O)N
Outline: as §1

Measured: log2 fold change

GOLGA6B (UniProt A6NDN3)
inactive: erlotinib 0.092 | [1] -0.061 | [2] -0.082 | [3] 0.033 | [4] 0.08 | [5] -0.013 | [6] -0.054 | [7] 0.011 | [8] 0.032 | IRAK-1-4 Inhibitor I -0.022 | ibrutinib -0.034 | [9] 0.003 | ralimetinib -0.047 | [10] -0.187 | [11] -0.057 | [12] -0.127 | [13] -0.114 | [14] 0.045 | [15] 0.066 | [16] 0

HDAC3 (UniProt E7ESJ6)
inactive: [9] -0.107 | [16] -0.004

ITGB1BP2 (UniProt Q9UKP3)
UniProt Q9UKP3, sequence (Q9UKP3 whole entry, looked up): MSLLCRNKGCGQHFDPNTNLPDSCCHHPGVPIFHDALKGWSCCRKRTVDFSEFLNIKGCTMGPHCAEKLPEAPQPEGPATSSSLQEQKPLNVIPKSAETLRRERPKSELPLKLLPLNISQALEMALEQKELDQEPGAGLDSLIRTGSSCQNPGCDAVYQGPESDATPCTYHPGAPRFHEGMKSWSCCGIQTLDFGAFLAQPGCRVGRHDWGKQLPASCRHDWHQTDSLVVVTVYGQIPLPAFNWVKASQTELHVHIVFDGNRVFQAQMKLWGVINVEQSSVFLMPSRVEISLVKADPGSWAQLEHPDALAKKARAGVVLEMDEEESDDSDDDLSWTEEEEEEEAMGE
inactive: [1] 0.017 | [3] -0.001 | [6] 0.039 | [7] -0.117 | [8] 0.09 | [13] 0.139

ITPRIP (UniProt Q8IWB1)
inactive: erlotinib 0.218 | [2] -0.16 | [11] 0.023 | [13] 0.041

IGFBP4 (UniProt P22692)
UniProt P22692, sequence (P22692 whole entry, looked up): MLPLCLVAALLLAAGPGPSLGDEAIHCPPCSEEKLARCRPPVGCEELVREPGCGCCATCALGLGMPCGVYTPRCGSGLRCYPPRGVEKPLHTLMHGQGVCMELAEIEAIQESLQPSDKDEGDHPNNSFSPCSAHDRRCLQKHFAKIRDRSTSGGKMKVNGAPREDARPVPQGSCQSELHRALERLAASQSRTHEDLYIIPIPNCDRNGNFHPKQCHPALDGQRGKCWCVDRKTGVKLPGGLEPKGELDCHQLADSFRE
inactive: erlotinib 0.06 | [2] 0.025 | [4] 0.218 | [5] -0.033 | IRAK-1-4 Inhibitor I 0.016 | ibrutinib 0.035 | [9] 0.169 | ralimetinib 0.012 | [10] -0.087 | [11] -0.029 | [12] -0.021 | [13] 0.236 | [14] 0.123 | [15] 0.037 | [16] -0.139

IRS2 (UniProt Q9Y4H2)
UniProt Q9Y4H2, sequence (Q9Y4H2 whole entry, looked up): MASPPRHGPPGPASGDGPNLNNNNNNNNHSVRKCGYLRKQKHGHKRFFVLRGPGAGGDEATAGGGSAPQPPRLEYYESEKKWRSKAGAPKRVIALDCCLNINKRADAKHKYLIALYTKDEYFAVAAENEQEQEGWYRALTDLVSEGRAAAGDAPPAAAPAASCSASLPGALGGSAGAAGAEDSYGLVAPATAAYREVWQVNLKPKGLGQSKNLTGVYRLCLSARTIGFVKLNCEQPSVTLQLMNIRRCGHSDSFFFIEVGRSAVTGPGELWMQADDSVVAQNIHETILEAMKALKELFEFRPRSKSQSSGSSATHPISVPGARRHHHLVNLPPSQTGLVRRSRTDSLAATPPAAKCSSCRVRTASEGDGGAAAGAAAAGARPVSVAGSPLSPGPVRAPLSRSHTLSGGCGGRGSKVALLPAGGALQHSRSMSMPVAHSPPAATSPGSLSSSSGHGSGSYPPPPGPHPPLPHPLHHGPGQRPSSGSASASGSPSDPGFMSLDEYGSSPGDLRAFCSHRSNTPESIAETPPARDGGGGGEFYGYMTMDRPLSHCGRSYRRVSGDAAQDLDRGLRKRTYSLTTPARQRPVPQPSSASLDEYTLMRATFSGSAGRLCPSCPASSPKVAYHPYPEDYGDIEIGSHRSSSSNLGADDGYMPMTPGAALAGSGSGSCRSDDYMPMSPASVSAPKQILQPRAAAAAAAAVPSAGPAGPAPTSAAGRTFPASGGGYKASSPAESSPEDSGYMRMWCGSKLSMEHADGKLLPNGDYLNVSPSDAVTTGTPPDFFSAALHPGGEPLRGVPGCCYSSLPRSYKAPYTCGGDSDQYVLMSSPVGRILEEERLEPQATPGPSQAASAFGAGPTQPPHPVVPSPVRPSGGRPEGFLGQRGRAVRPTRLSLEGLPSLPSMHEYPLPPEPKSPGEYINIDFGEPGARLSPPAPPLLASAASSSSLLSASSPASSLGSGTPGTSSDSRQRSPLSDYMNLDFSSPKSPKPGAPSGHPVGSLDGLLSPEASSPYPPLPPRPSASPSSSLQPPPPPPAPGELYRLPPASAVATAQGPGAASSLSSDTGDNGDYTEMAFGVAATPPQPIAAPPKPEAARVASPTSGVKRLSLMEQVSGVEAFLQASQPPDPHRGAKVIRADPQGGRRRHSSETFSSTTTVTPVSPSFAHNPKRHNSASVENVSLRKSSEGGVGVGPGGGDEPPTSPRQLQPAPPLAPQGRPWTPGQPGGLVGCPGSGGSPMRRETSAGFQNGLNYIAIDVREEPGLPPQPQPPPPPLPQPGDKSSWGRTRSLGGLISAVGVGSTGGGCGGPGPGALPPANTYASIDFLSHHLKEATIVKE
inactive: erlotinib 0.04 | [2] -0.099 | [4] 0.164 | [5] 0.143 | IRAK-1-4 Inhibitor I -0.009 | ibrutinib -0.089 | [9] -0.209 | ralimetinib 0.014 | [10] 0.047 | [11] 0.03 | [12] 0.049 | [13] -0.079 | [14] 0.118 | [15] -0.051 | [16] 0.254

HECW2 (UniProt Q9P2P5)
UniProt Q9P2P5, sequence (Q9P2P5 whole entry, looked up): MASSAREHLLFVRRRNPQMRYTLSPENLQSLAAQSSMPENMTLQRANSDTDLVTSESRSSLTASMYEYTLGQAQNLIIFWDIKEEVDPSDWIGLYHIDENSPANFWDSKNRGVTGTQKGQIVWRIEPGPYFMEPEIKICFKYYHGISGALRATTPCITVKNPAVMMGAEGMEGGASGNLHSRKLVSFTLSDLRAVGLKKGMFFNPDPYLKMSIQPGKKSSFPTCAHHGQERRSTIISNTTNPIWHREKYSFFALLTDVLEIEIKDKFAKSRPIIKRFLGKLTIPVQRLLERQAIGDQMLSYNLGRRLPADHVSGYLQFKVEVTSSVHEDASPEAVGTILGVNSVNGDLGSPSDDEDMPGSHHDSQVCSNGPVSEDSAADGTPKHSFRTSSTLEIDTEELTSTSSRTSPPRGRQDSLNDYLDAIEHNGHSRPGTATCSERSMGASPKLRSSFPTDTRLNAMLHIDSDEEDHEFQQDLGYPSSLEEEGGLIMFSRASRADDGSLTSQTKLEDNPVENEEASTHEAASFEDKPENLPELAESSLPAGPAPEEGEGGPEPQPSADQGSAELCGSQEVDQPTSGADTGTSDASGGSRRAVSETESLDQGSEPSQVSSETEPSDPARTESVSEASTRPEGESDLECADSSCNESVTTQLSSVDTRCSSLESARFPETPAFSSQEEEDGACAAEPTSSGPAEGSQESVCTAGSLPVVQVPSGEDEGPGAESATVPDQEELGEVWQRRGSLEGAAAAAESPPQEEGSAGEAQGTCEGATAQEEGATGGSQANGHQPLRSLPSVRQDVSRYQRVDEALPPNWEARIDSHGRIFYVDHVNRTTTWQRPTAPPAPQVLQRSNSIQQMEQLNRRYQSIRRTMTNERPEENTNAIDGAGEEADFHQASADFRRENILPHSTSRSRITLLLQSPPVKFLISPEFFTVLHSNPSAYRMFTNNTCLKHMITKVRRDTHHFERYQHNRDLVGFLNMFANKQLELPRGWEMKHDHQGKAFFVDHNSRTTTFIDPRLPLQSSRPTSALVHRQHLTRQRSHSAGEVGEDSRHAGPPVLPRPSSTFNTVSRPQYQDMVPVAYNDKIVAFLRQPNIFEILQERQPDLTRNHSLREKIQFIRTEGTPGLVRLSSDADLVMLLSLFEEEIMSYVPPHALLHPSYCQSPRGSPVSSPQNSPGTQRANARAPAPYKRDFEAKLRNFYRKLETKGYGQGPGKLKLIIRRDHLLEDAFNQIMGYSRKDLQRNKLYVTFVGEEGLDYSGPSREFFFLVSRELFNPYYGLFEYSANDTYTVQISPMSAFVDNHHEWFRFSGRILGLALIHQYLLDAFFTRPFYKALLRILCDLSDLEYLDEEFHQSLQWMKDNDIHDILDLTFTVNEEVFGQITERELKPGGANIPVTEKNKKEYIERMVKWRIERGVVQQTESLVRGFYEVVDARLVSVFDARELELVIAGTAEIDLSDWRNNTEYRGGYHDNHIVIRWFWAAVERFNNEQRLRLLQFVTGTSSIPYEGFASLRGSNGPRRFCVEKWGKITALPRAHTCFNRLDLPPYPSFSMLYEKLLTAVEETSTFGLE
inactive: erlotinib -0.012 | [1] 0.009 | [2] -0.093 | [3] 0.013 | [5] -0.075 | [6] 0.023 | [7] 0.029 | [8] -0.118 | IRAK-1-4 Inhibitor I 0.082 | ralimetinib 0.106 | [10] -0.148 | [11] -0.036 | [12] 0.019 | [13] -0.091 | [14] 0.116 | [15] 0.073

HNRNPM (UniProt M0R019)
inactive: [1] 0.224 | [3] 0.178 | [6] -0.128

GYPA, A0A2R8Y7F9
inactive: [4] 0.066 | ibrutinib -0.019

GTPBP6 (UniProt O43824)
UniProt O43824, sequence (O43824 whole entry, looked up): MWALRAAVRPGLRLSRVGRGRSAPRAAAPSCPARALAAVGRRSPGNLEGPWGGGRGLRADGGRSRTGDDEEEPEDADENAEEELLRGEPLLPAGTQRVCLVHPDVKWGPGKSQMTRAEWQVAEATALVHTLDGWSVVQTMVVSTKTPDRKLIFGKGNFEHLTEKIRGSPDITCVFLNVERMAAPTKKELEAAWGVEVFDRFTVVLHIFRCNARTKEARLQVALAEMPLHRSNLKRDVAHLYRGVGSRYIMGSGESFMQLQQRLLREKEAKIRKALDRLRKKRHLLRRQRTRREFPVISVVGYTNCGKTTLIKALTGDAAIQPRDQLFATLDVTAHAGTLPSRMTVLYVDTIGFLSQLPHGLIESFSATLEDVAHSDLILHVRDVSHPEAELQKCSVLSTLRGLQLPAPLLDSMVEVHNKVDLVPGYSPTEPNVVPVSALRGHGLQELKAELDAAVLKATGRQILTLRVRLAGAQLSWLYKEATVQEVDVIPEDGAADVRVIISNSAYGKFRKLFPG
inactive: [1] 0.187 | [3] 0.11 | [6] -0.048 | [7] -0.082 | [8] 0.037 | [13] -0.617

KIAA0930 isoform 2 (UniProt Q6ICG6)
UniProt Q6ICG6, sequence (Q6ICG6 whole entry, looked up): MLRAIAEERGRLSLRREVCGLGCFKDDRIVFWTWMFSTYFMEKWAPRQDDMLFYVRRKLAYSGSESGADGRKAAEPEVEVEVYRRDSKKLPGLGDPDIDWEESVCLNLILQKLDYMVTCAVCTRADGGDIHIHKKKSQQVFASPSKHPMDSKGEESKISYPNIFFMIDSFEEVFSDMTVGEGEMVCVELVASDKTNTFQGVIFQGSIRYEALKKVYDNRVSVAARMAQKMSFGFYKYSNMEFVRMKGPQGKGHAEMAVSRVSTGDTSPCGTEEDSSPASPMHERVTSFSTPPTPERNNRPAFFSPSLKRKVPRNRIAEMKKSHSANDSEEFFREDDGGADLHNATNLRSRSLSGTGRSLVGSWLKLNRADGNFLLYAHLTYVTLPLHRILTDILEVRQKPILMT
inactive: [1] -0.004 | [3] -0.067 | [4] -0.229 | [5] -0.258 | [6] 0.203 | [7] 0.099 | [8] -0.01 | IRAK-1-4 Inhibitor I -0.063 | ibrutinib -0.16 | [9] -0.032 | ralimetinib 0.091 | [10] -0.085 | [12] -0.014 | [13] -0.119 | [14] 0.042 | [15] -0.289 | [16] -0.017

ITPR2 (UniProt Q14571)
inactive: erlotinib 0.058 | [2] 0.163 | [5] -0.051 | IRAK-1-4 Inhibitor I 0.021 | [9] -0.04 | ralimetinib 0.069 | [10] -0.233 | [11] 0.063 | [12] -0.137 | [13] -0.072 | [15] -0.031 | [16] -0.322

IMPDH2 (UniProt H0Y4R1)
inactive: [1] -0.014 | [3] 0.023 | [4] -0.118 | [5] -0.155 | [6] -0.029 | [7] 0.099 | [8] 0.076 | IRAK-1-4 Inhibitor I 0.037 | ibrutinib -0.025 | [9] -0.047 | ralimetinib -0.069 | [10] -0.112 | [12] -0.019 | [13] 0.032 | [14] -0.04 | [15] 0.062 | [16] 0.032

GPN2 (UniProt Q9H9Y4)
UniProt Q9H9Y4, sequence (Q9H9Y4 whole entry, looked up): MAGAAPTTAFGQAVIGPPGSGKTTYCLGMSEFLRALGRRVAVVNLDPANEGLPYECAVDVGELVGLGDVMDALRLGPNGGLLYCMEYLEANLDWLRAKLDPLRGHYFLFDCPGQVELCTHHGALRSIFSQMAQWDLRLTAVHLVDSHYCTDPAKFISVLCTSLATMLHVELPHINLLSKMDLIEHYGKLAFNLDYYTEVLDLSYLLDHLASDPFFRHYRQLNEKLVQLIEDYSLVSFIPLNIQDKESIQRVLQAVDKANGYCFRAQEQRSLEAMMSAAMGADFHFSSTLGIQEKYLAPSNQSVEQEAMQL
inactive: erlotinib -0.022 | [1] 0.089 | [2] 0.032 | [3] 0.043 | [5] -0.041 | [6] -0.056 | [8] -0.062 | IRAK-1-4 Inhibitor I -0.027 | [9] -0.022 | ralimetinib 0.12 | [10] 0.028 | [11] -0.042 | [12] 0.036 | [13] 0.025 | [14] 0.067 | [15] 0.057 | [16] 0.019
active: [7] -0.241
